Compound activity (PubChem BioAssay)
Most compounds without a hit are left out; they make up all but 32% or so of the library.
PostGolgi yeast: phenotypic screen on post-Golgi transport, primary screen | post-Golgi transport phenotypic cell assay | inhibition, % at 10 µM | 98,000 compounds, 0.9% hits | AID 739, 2007;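 further: yeast cells grown in 1536-well plates; yeast grown about 18 h at 30C before absorbance read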
CYP2C9 act: human CYP2C9 activators, primary screen, biochemical, luminescence | recombinant CYP2C9, luciferin-H conversion; active compounds read high; factor 1 = untreated enzyme, 0 = blocked | activation factor at 5 µM | 96,000 compounds, 1.4% hits | AID 1024, 2008;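 active means activation factor of 2 or more for CYP2C9 at a 5 µM dose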;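 further: 0 = sulfaphenazole-blocked wells and 1 = vehicle-only wells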
CYP2C19 inh: blockers of cytochrome P450 2C19 activity – biochemical, luminescence, ADME assay, primary screen | P33261 | 96,000 compounds, 21% hits | CYP2C19 Supersomes, luciferin-H EGE luminescence, 30 min | AID 778, 2007 | inhibition, % at 5 µM;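 active means CYP2C19 inhibition above a set limit at 5 µM in the primary screen, cut at about 50% in these data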;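 further: plate controls were negative control wells for no effect and 2.5 mM tranylcypromine positive control for full effect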
Target sequence (P33261 whole entry, looked up): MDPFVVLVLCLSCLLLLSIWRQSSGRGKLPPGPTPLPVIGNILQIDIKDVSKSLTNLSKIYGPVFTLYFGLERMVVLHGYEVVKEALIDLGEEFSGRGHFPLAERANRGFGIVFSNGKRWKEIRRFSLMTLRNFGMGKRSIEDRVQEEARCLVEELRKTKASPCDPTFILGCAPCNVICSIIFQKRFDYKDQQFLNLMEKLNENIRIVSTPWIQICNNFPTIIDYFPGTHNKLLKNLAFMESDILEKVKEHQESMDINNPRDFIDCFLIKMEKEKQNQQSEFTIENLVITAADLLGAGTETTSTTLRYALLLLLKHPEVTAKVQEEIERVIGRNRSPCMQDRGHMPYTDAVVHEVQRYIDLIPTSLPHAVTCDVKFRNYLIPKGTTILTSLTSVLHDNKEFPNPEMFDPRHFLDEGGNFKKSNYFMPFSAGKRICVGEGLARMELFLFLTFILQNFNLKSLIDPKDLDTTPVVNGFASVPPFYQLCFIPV
CYP2C9 inhib: blockers of cytochrome P450 2C9 activity – biochemical, luminescence, ADME assay, primary screen; P11712; CYP2C9 Supersomes, luciferin-H conversion; inhibition, % at 5 µM; 96,000 compounds, 20% hits;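 active means blocking of liver enzyme CYP2C9 beyond about 50% at 5 µM, limit read from the data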
CYP2C19 activ: human CYP2C19 activators, primary screen, biochemical, luminescence | recombinant CYP2C19, luciferin-H EGE luminescence; active compounds read high; 0 = fully inhibited enzyme, 1 = untreated enzyme | activation factor at 5 µM | 96,000 tested, under 10 active;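 active means activation factor of at least 2 at 5 µM in the primary screen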;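 further: 0 = wells with 2.5 mM tranylcypromine and 1 = vehicle-only wells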
PostGolgi ctrl: growth inhibition of yeast control strain, primary screen, counter-screen for post-Golgi transport modulator project | efflux-deficient yeast background strain, growth absorbance A615, 16 h | inhibition, % at 10 µM | 98,000 compounds, 5% hits | AID 738, 2007
Numbers without * were called inactive. Unless noted, no stated cut-off is given here; in the data, active means inhibition above about 30%; inactive means the rest.

Results for CN1C(=O)/C(=C2/C=Cc3ccccc3N2CCCS(=O)(=O)O)SC1=S ?
PostGolgi yeast: 4; CYP2C9 act: 0.5; CYP2C19 inh: 23; CYP2C9 inhib: 53*; CYP2C19 activ: 0.8; PostGolgi ctrl: -2

What do the screens show for `COc1ccccc1-c1cc(C(F)(F)F)nc(S(=O)(=O)CCCC(=O)NC(C)C)n1`?
PostGolgi yeast: 2; CYP2C9 act: 1; CYP2C19 inh: 6; CYP2C9 inhib: 4; CYP2C19 activ: 0.9; PostGolgi ctrl: 43*

Results for O=C(CCC1COc2ccccc2O1)Nc1ccccn1 (configuration not stated) ?
PostGolgi yeast: -10; CYP2C9 act: 1; CYP2C19 inh: 44; CYP2C9 inhib: 1; CYP2C19 activ: 0.6; PostGolgi ctrl: -14

How did O=C(O)C1CC(=O)N(c2ccc(OCc3c(F)cccc3Cl)cc2)C1 (configuration not stated) do in these assays?
PostGolgi yeast: 6; CYP2C9 act: 0.9; CYP2C19 inh: -2; CYP2C9 inhib: 7; CYP2C19 activ: 1; PostGolgi ctrl: 15

How did CCCOc1ccc(N2CC(C(=O)Nc3ccccc3F)CC2=O)cc1 (configuration not stated) do in these assays?
PostGolgi yeast: 0; CYP2C9 act: 0.6; CYP2C19 inh: 3; CYP2C9 inhib: 41; CYP2C19 activ: 1; PostGolgi ctrl: -2

What do the screens show for `O=C1CCCC2=C1C(c1ccc3c(c1)OCO3)c1c([nH]n(-c3ccccc3)c1=O)N2` (configuration not stated)?
PostGolgi yeast: 10; CYP2C9 act: 0.8; CYP2C19 inh: 9; CYP2C9 inhib: 19; CYP2C19 activ: 0.9; PostGolgi ctrl: 3

What do the screens show for `COc1ccc(-c2cc(CCCC(=O)NCc3ccccn3)no2)cc1`?
PostGolgi yeast: 2; CYP2C9 act: 0.3; CYP2C19 inh: 56*; CYP2C9 inhib: 67*; CYP2C19 activ: 0.4; PostGolgi ctrl: 15

How did COc1ccccc1CC(=O)Nc1ccccc1O do in these assays?
PostGolgi yeast: -7; CYP2C9 act: 3.5*; CYP2C19 inh: 62*; CYP2C9 inhib: -245; CYP2C19 activ: 0.4; PostGolgi ctrl: 7

How did Cc1ccc(-c2cc(C(=O)n3cnc4ccccc43)c3ccccc3n2)cc1C do in these assays?
PostGolgi yeast: -6; CYP2C9 act: 0.1; CYP2C19 inh: 33; CYP2C9 inhib: 88*; CYP2C19 activ: 0.7; PostGolgi ctrl: 25

Results for CS(=O)(=O)N1CCC(C(=O)NCC2CCCO2)CC1 (configuration not stated) ?
PostGolgi yeast: -1; CYP2C9 act: 1.1; CYP2C19 inh: -2; CYP2C9 inhib: -8; CYP2C19 activ: 1; PostGolgi ctrl: 6

Results for C=CC(O)Cc1c(C)n[nH]c1C (configuration not stated) ?
PostGolgi yeast: 9; CYP2C9 act: 1.2; CYP2C19 inh: -1; CYP2C9 inhib: -15; CYP2C19 activ: 1; PostGolgi ctrl: 11

How did Nn1c(SCC(=O)N2CCOCC2)nnc1-c1ccco1 do in these assays?
PostGolgi yeast: -1; CYP2C9 act: 1; CYP2C19 inh: -10; CYP2C9 inhib: 4; CYP2C19 activ: 1.1; PostGolgi ctrl: 13

Results for COc1ccc(-c2cn[nH]c2N)c(OC)c1 ?
PostGolgi yeast: 3; CYP2C9 act: 1.2; CYP2C19 inh: -14; CYP2C9 inhib: -21; CYP2C19 activ: 1.1; PostGolgi ctrl: 10

What do the screens show for `CCCn1c(CN2CCCCC2C)nc2c1c(=O)n(C)c(=O)n2C` (configuration not stated)?
PostGolgi yeast: -4; CYP2C9 act: 0.9; CYP2C19 inh: 0; CYP2C9 inhib: 9; CYP2C19 activ: 1; PostGolgi ctrl: 37*

How did c1ccc2c(Nc3nc4c(s3)CCCC4)cccc2c1 do in these assays?
PostGolgi yeast: -1; CYP2C9 act: 1.1; CYP2C19 inh: -5; CYP2C9 inhib: -11; CYP2C19 activ: 1.1; PostGolgi ctrl: -4

How did COc1ccc(-c2oc(NC(=O)CCl)c(C#N)c2-c2ccc(OC)cc2)cc1 do in these assays?
PostGolgi yeast: 28; CYP2C9 act: 0; CYP2C19 inh: 54*; CYP2C9 inhib: 96*; CYP2C19 activ: 0.5; PostGolgi ctrl: 50*

How did COCCn1c(SCCN2CCCCC2)nc2ccccc2c1=O do in these assays?
PostGolgi yeast: -1; CYP2C9 act: 1; CYP2C19 inh: 31; CYP2C9 inhib: 5; CYP2C19 activ: 0.7; PostGolgi ctrl: 13

How did CCOC(=O)N1CCN(Cc2cccs2)CC1 do in these assays?
PostGolgi yeast: 3; CYP2C9 act: 0.9; CYP2C19 inh: 90*; CYP2C9 inhib: 7; CYP2C19 activ: 0.1; PostGolgi ctrl: 5

What do the screens show for `CC(C)(C)C(=O)COC(=O)c1cccc(NC(=O)c2ccco2)c1`?
PostGolgi yeast: -1; CYP2C9 act: 0.8; CYP2C19 inh: 18; CYP2C9 inhib: 20; CYP2C19 activ: 0.8; PostGolgi ctrl: 0

How did CCOC(=O)Cn1nc(-c2ccc(Cl)cc2)cc1N do in these assays?
PostGolgi yeast: -1; CYP2C9 act: 0.7; CYP2C19 inh: 74*; CYP2C9 inhib: 25; CYP2C19 activ: 0.3; PostGolgi ctrl: 25

What do the screens show for `Cc1nc2ccc(NC(=O)NCCO)cc2s1`?
PostGolgi yeast: 20; CYP2C9 act: 1.1; CYP2C19 inh: 12; CYP2C9 inhib: -13; CYP2C19 activ: 0.9; PostGolgi ctrl: 23

What do the screens show for `CC1(C)Cc2c(C#N)c(N3CCN(C(=O)c4ccco4)CC3)nc(Cc3ccccc3)c2CO1`?
PostGolgi yeast: 3; CYP2C9 act: 0; CYP2C19 inh: 73*; CYP2C9 inhib: 95*; CYP2C19 activ: 0.3; PostGolgi ctrl: 17

What do the screens show for `Cc1cc2oc3c(c(=O)c2cc1C)C(c1cccc(Br)c1)N(Cc1ccco1)C3=O` (configuration not stated)?
PostGolgi yeast: -5; CYP2C9 act: 0; CYP2C19 inh: 98*; CYP2C9 inhib: 95*; CYP2C19 activ: 0; PostGolgi ctrl: -3

How did COC(=O)c1cc2c(-c3ccccc3)cc3ccccn3c-2c1C(=O)OC do in these assays?
PostGolgi yeast: 6; CYP2C9 act: 0.7; CYP2C19 inh: 10; CYP2C9 inhib: 30; CYP2C19 activ: 0.9; PostGolgi ctrl: 43*

Results for Cc1cccc(OCc2nnc(SCC(=O)N3CCc4ccccc43)n2C)c1 ?
PostGolgi yeast: -20; CYP2C9 act: 0.8; CYP2C19 inh: 17; CYP2C9 inhib: 20; CYP2C19 activ: 0.8; PostGolgi ctrl: 0
